The record followed here is PubChem BioAssay (NCI).

About 83,000 compounds went through this panel and 20% of them were active in at least one assay; those are over-represented in the sample as a whole.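 Activity criterion: percent growth below 10, measured after cells in 96-well plates were exposed to a single compound concentration for 48 hours.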 The source made the active and inactive calls.

The test system of the experiment is HL-60(TB) leukemia. Nature of the experiment: NCI-60 one-dose screen, 48 h (100 = growth as untreated, 0 = no growth, -100 = all killed). The conditions noted are these: 10 µM unless noted.
As for `CN1CCc2c(sc3ncnc(N/N=C/c4ccc(Cl)c(Cl)c4)c23)C1`, the growth is -58.2% (active).
In the case of `O=C(CSc1nc2ccccc2c(=O)n1CCc1ccccc1)Nc1ccc(S(=O)(=O)Nc2ccc(Cl)nn2)cc1` it was 132% (inactive); in that of `Cn1ccnc1C(=O)/C=C/c1ccc(CNC(=O)c2ccc(S(F)(F)(F)(F)F)cc2)cc1`, -4.98% (active); in that of `C#CCOc1ccccc1/C=N/Nc1nc(-c2ccc(Cl)cc2)cs1`, 90.8% (inactive).
In the case of `COc1ccc(-c2cc(C(=O)N=Nc3c(O)[nH]c4ccccc34)c3ccccc3n2)cc1OC` it was 106% (inactive).
In the case of `Cc1[nH]c(C(=O)Nc2ccccc2OCc2cccc(C(=O)NCCN)c2)cc1Cl`, the growth is 89.6% (inactive).
The value for `O=S(=O)(NCCCNc1nccc(-c2[nH]c(-c3ccccc3)nc2-c2ccc(F)c(O)c2)n1)c1cccc(F)c1` was 95.7% (inactive); that for `CC[C@]12C=CCN3CC[C@@]4(c5cc(NC(=O)COc6cc(O)c7c(=O)cc(-c8ccccc8)oc7c6)c(OC)cc5N(C)[C@H]4[C@@](O)(C(=O)OC)[C@@H]1OC(C)=O)[C@@H]32` was -44.9% (active); that for `COc1cc(NC(=O)Nc2cccc(-c3cc(=O)c4c(OC)c(OC)c(OC)cc4o3)c2)cc(OC)c1OC` was 45% (inactive).
The value for `C#C[C@]1(O)CC[C@H]2[C@@H]3CC=C4c5sc(C6CC6)nc5CC[C@]4(C)[C@H]3CC[C@@]21C` was 58.8% (inactive).
In the case of `CC1CCc2c(sc3nc(SCC(=O)N/N=C/c4ccc(Cl)cc4)n(-c4ccccc4)c(=O)c23)C1` (stereo not drawn), the growth is 107% (inactive).
The value for `CC(=O)N1N=C(c2cc3ccccc3oc2=O)CC1c1cn(-c2ccccc2)nc1-c1ccc(C)cc1` (stereo not drawn) was 107% (inactive).
In the case of `CCN(CC)c1ccc(NC2=C(Cl)C(=O)c3nc(C)ccc3C2=O)cc1` it was -34.6% (active); in that of `COc1ccc2c(c1)c(CC(=O)[Se]CC#N)c(C)n2C(=O)c1ccc(Cl)cc1`, -14% (active); in that of `O=C(/C=C/Nc1ccc(S(=O)(=O)Nc2ncccn2)cc1)c1ccc(N=Cc2c(O)[nH]c3ccccc23)cc1`, 99.6% (inactive).
Take `CC(c1ccccc1)N1CSc2nc3ncncc3n2C1` (stereo not drawn): the growth is 17.4% (inactive).
In the case of `CC1(C)CC[C@]2(C(=O)O)CC[C@]3(C)C(=CCC4[C@@]5(C)C[C@@H](O)[C@@H]6OC(c7ccccc7O)OC[C@@]6(C)C5CC[C@]43C)C2C1` (stereo partly drawn) it was 38% (inactive).
In the case of `CCOC(=O)c1ccc(N/C=C/C(=O)c2ccccc2)cc1`, the growth was 84.3% (inactive).
The value for `CS(=O)(=O)Nc1cc(-c2ccc3ncc(C#N)c(NCc4cccc(F)c4)c3c2)cnc1Cl` was 4.11% (active).
Take `CCC(=O)Nc1ccc(-c2nc(-c3cccc(O)c3)c(-c3ccnc(Br)c3)[nH]2)cc1`: the growth was 35.6% (inactive).
In the case of `CN(C)c1ccc(/C=N/Nc2nc(N/N=C/c3ccc(N(C)C)cc3)nc(N3CCCCC3)n2)cc1` it was -38% (active); in that of `COc1cccc(O)c1/C=C(/C)c1ccc2c(OC)cccc2[o+]1`, 120% (inactive); in that of `CS(=O)(=O)Nc1cc(-c2ccc3ncc(C#N)c(Nc4cccc(Cl)c4F)c3c2)cnc1Cl`, 0.143% (active).
Turning to `CSc1ccc(/C(=N/N=C(N)N)c2ccccc2)cc1`, the growth is -17.1% (active).
The value for `C#Cc1nc(C(C)=O)cs1` was 100% (inactive); that for `O=C(Cn1cc(-c2ccccc2)nn1)Nc1nc(-c2ccc(Cl)cc2)cs1` was 89.7% (inactive); that for `FC(F)(F)c1cc(Br)cc(-c2cc(-c3ccc4c(c3)OCCO4)[nH]n2)c1` was 6.8% (active).
As to `Nc1nc(Nc2ccccc2SSc2ccccc2Nc2nc(N)nc(-c3ccccc3)n2)nc(-c2ccccc2)n1`, the growth is 62.1% (inactive).
The value for `O=[N+]([O-])c1ccc(NC(=S)NNC(=S)Nc2ccc(F)cc2)cc1` was 84.8% (inactive).
In the case of `CC[C@]12C=CCN3CC[C@]4(C(=C(C(=O)OC)C1)Nc1cc5c(cc14)[C@@H]1[C@H](O5)[C@@H](O)[C@@]4(CC)CC(C(=O)OC)=C5Nc6cc(O)ccc6[C@@]56CCN1C46)C32` (stereo partly drawn) it was -9.82% (active); in that of `Cc1ccc(-c2cc3nc(C(Cl)Cl)nc(-c4cccs4)n3n2)cc1`, 23.9% (inactive).
In the case of `CCn1c2ccc(/C=N/NS(=O)(=O)CCN(C)C)cc2c2cc(/C=N/NS(=O)(=O)CCN(C)C)ccc21` it was 103% (inactive); in that of `C=C(C)[C@@H]1CC[C@]2(C(=O)NC3CCCCC3)CC[C@]3(C)[C@H](CC[C@@H]4[C@@]5(C)CC[C@H](N)C(C)(C)[C@@H]5CC[C@]43C)[C@@H]12`, 74.5% (inactive).
